Data published in PubChem BioAssay (EPA / NIEHS).
Records with an inconclusive call do not appear. Activity calls are given as the source filed them. How the source made its calls, unless noted: active means hit-call score of the fitted dose curve at least 0.9, where 1 is the maximum; inactive means score below 0.9.

Legend:
[1] = ATG_PBREM_CIS: Attagene CIS-FACTORIAL HepG2 Assay for human Phenobarbital-responsive Enhancer Module (PBREM) (AID 2282955); settings: HepG2 PBREM cis-reporter, Attagene multiplexed transcription; actives raise or lower the signal
Method in brief: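 Fluorescence of labelled reporter cDNA fragments, resolved by capillary electrophoresis, gives mRNA induction in transfected HepG2 cells treated for 24 h; DMSO serves as negative control and baseline.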

[2] = biological target: Paired box protein Pax-6 (Homo sapiens) (UniProt P26367); test: ATG_Pax6_CIS: Attagene CIS-FACTORIAL HepG2 Assay for human Paired Box 6 (PAX6) (AID 2282956); settings: HepG2 CIS-FACTORIAL PAX6 reporter transcription, RNA readout; actives raise or lower the signal
Method in brief: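 Fluorescent RT-PCR products separated by capillary electrophoresis report PAX6-linked promoter mRNA in HepG2 cells 24 h post-dose. Curves fitted bidirectionally, DMSO as negative control.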

[3] = ATG_PXRE_CIS: Attagene CIS-FACTORIAL HepG2 Assay for human Pregnane X Receptor Element (PXRE) (AID 2282957); settings: HepG2 Attagene CIS-FACTORIAL PXRE reporter, mRNA; actives raise or lower the signal
Method in brief: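 After a 24 h chemical incubation, total RNA from transfected HepG2 cells was reverse-transcribed and reporter cDNA amplified, FAM-labeled, HpaI-digested and sized by capillary electrophoresis. DMSO served as baseline for bidirectional curve fitting.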

[4] = ATG_PPRE_CIS: Attagene CIS-FACTORIAL HepG2 Assay for human Peroxisome Proliferator-activated Response Element (PPRE) (AID 2282958); settings: HepG2 PPRE cis-element reporter, Attagene transcription factor profiling; actives raise or lower the signal
Method in brief: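 Cells are first transfected transiently with the multiplexed reporter library, then dosed for 24 h. Total RNA is reverse-transcribed, amplified, fluorescently end-labeled and HpaI-cut before capillary electrophoresis; activity is fitted bidirectionally against DMSO controls.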

[5] = ATG_RORE_CIS: Attagene CIS-FACTORIAL HepG2 Assay for human RAR-related Orphan Receptor Element (RORE) (AID 2282959); settings: HepG2 Attagene cis-factorial RORE reporter, mRNA; actives raise or lower the signal
Method in brief: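 Cells were HepG2 carrying transfected cis-regulated reporter constructs, dosed for 24 hours. Total RNA was reverse-transcribed and reporter cDNA amplified, fluorescently labeled and sized by capillary electrophoresis. Activity was fitted bidirectionally relative to DMSO.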

[6] = ATG_Sox_CIS: Attagene CIS-FACTORIAL HepG2 Assay for human SRY-box transcription factor (SOX) (AID 2282960); settings: HepG2 Attagene cis-factorial SOX reporter, mRNA; actives raise or lower the signal
Method in brief: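 Transient MRTU transfection of HepG2; 24 h compound incubation; TriZol RNA, oligo(dT) RT, PCR, 6-FAM primer extension, HpaI cut, CE. Bidirectional fit, DMSO = baseline.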

[7] = biological target: Transcription factor Sp1 (Homo sapiens) (UniProt P08047); test: ATG_Sp1_CIS: Attagene CIS-FACTORIAL HepG2 Assay for human Specificity Protein 1 (Sp1) (AID 2282961); settings: HepG2 Sp1 cis-reporter transcription, actives raise or lower the signal
Method in brief: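 Endogenous Sp1 activity was gauged in human liver HepG2 cells bearing transfected reporter units under a cis-regulating promoter. After 24 h dosing, reporter mRNA was quantified by RT-PCR with capillary electrophoresis, and activity fitted bidirectionally versus DMSO.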

[8] = ATG_SREBP_CIS: Attagene CIS-FACTORIAL HepG2 Assay for human Sterol Regulatory Element Binding (SREBP) (AID 2282962); settings: HepG2 Attagene cis-factorial SREBP reporter, mRNA; actives raise or lower the signal
Method in brief: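 Endogenous factor activity is measured in HepG2 through multiplexed reporter units under cis-element control. Following a 24 h incubation, reporter transcripts are reverse-transcribed, PCR-amplified and sized by capillary electrophoresis; activity is fitted in both directions relative to DMSO.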

[9] = biological target: Signal transducer and activator of transcription 3 (Homo sapiens) (UniProt P40763); test: ATG_STAT3_CIS: Attagene CIS-FACTORIAL HepG2 Assay for human Signal Transducer and Activator of Transcription 3 (STAT3) (AID 2282963); settings: HepG2, Attagene cis-factorial STAT3 reporter transcription; actives raise or lower the signal
Method in brief: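 Fluorescence intensity of 6-FAM-labelled reporter fragments, separated by capillary electrophoresis after RT-PCR, gave the signal. Cells were HepG2 transfected with cis-element reporter units and treated 24 h; fitting was bidirectional relative to DMSO.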

[10] = ATG_TA_CIS: Attagene CIS-FACTORIAL HepG2 Assay for human TA Basal Promoter (AID 2282964); settings: HepG2 Attagene CIS-factorial TA basal promoter reporter; actives raise or lower the signal
Method in brief: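 Read-out: fluorescent reporter-transcript fragments resolved by capillary electrophoresis after RT-PCR and HpaI digestion. Source: HepG2 cells carrying transiently transfected multi-reporter cis constructs, treated 24 h. Endpoint fitted bidirectionally relative to DMSO.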

[11] = ATG_TCF_b_cat_CIS: Attagene CIS-FACTORIAL HepG2 Assay for human T-Cell-Factor with beta-catenin (TCF/b-cat) (AID 2282965); settings: HepG2 TCF/beta-catenin cis-reporter transcription, actives raise or lower the signal
Method in brief: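 Cells of the HepG2 line carry transiently transfected reporter units whose promoters respond to endogenous factors. Twenty-four hours post-dosing, reporter mRNA induction is measured by fluorescent RT-PCR and capillary electrophoresis, with DMSO as baseline.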

[12] = ATG_TAL_CIS: Attagene CIS-FACTORIAL HepG2 Assay for human TAL Basal Promoter (AID 2282966); settings: HepG2 Attagene cis-factorial TAL promoter reporter; actives raise or lower the signal;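 further: background control endpoint measuring basal TAL promoter reporter mRNA not a specific factor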
Method in brief: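 Basal-promoter background-control endpoint from a multiplexed HepG2 reporter panel. Cells were exposed 24 h, then reporter mRNA was read by RT-PCR/CE fluorescence and fitted in both directions relative to DMSO.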

[13] = ATG_TGFb_CIS: Attagene CIS-FACTORIAL HepG2 Assay for human Transforming Growth Factor (TGF) (AID 2282967); settings: HepG2 Attagene CIS TGFb reporter, mRNA transcription; actives raise or lower the signal
Method in brief: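 Transient MRTU transfection of HepG2 (FuGene 6). Dose 24 h. TriZol RNA, oligo(dT) RT, PCR, 6-FAM primer extension, HpaI cut, CE. Bidirectional fit, DMSO = baseline.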

[14] = biological target: Nuclear receptor subfamily 1 group I member 3 (Homo sapiens) (UniProt Q14994); test: ATG_CAR_TRANS: Attagene TRANS-FACTORIAL HepG2 Assay for human Constitutive Androstane Receptor (CAR) (AID 2282969; active means hit-call score of the fitted dose curve at least 0.9, where 1 is the maximum;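 further: activators raise reporter mRNA above DMSO so AC50 marks induction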); settings: HepG2 Attagene TRANS-FACTORIAL CAR reporter
Method in brief: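 Transiently transfected HepG2, multiplex TRANS reporters (CAR-Gal4 chimera driving GAL4-UAS reporter). 24 h dosing. Readout: reporter transcript by RT-PCR + capillary electrophoresis, fluorescence intensity; positive direction vs DMSO.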

[15] = biological target: Estrogen receptor (Homo sapiens) (UniProt P03372); test: ATG_ERa_TRANS: Attagene TRANS-FACTORIAL HepG2 Assay for human Estrogen Receptor alpha (ERa) (AID 2282970; active means hit-call score of the fitted dose curve at least 0.9, where 1 is the maximum); settings: HepG2 Attagene TRANS ERa GAL4 reporter, mRNA
Method in brief: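 Gal4-fusion ERa transactivation, measured as reporter transcript level in transiently transfected HepG2 cells. Exposure 24 h; RT-PCR plus capillary electrophoresis with fluorescence detection.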

[16] = biological target: X-box-binding protein 1 (Homo sapiens) (UniProt P17861); test: ATG_Xbp1_CIS: Attagene CIS-FACTORIAL HepG2 Assay for human X-box Binding Protein 1 (XBP1) (AID 2282972); settings: HepG2 XBP1 cis-element reporter, Attagene multiplex; actives raise or lower the signal
Method in brief: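 Multiplexed cis-reporter readout in transfected HepG2 liver cells. Exposure lasted 24 hours. Activity in either direction was fitted against DMSO as negative control and baseline.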

[17] = ATG_VDRE_CIS: Attagene CIS-FACTORIAL HepG2 Assay for human Vitamin D Receptor Element (VDRE) (AID 2282968); settings: HepG2 VDRE cis-reporter transcription, actives raise or lower the signal
Method in brief: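 Compounds were applied for 24 h to HepG2 cells transfected with promoter-regulated reporter units. Total RNA was reverse-transcribed, and reporter amplicons were fluorescently labelled and sized by capillary electrophoresis.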

[18] = biological target: Steroid hormone receptor ERR1 (Homo sapiens) (UniProt P11474); test: ATG_ERRa_TRANS: Attagene TRANS-FACTORIAL HepG2 Assay for human Estrogen-Related Receptor alpha (ERRa) (AID 2282971; active means hit-call score of the fitted dose curve at least 0.9, where 1 is the maximum); settings: HepG2 Attagene TRANS reporter, ERRa transactivation
Method in brief: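 HepG2 cells transiently transfected with GAL4-UAS reporter units and chimeric NR-Gal4 constructs; after 24 hour compound incubation, reporter mRNA quantified by RT-PCR, fluorescent labelling and capillary electrophoresis, gain of signal versus DMSO.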

[19] = ATG_M_19_TRANS: Attagene TRANS-FACTORIAL HepG2 Assay for M19 Transcription Factor (Internal Marker) (AID 2282974; active means hit-call score of the fitted dose curve at least 0.9, where 1 is the maximum); settings: HepG2 Attagene TRANS-FACTORIAL M19 internal marker reporter
Method in brief: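 Cells: human HepG2, transiently transfected with multiplexed reporter transcription units. Exposure: 24 h. Detection: RT-PCR of reporter mRNA with capillary electrophoresis. Analysis: gain-of-signal vs DMSO.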

[20] = biological target: Androgen receptor (Homo sapiens) (UniProt P10275); test: ATG_AR_TRANS: Attagene TRANS-FACTORIAL HepG2 Assay for human Androgen Receptor (AR) (AID 2282973; active means hit-call score of the fitted dose curve at least 0.9, where 1 is the maximum); settings: HepG2 Attagene TRANS-FACTORIAL AR reporter transcription
Method in brief: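 HepG2 cells transiently transfected with AR-Gal4 chimera and GAL4-UAS reporter units; chemical exposure 24 h. Reporter mRNA quantified by RT-PCR with fluorescent labelling and capillary electrophoresis; gain-of-signal fitted against DMSO.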

Sequence of Steroid hormone receptor ERR1 (Homo sapiens) (P11474 whole entry, looked up, the tested form may be a part): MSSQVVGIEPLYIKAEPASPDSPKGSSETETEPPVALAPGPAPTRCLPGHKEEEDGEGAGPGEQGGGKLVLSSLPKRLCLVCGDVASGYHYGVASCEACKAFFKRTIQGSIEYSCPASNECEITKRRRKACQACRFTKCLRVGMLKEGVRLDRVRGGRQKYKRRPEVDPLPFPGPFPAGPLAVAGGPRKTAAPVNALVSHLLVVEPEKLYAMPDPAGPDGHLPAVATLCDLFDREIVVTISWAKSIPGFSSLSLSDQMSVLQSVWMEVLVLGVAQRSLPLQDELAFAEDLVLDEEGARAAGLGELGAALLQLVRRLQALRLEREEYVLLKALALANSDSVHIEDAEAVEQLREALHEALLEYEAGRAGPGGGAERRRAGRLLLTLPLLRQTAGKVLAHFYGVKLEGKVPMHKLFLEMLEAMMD
Sequence of Nuclear receptor subfamily 1 group I member 3 (Homo sapiens) (Q14994 whole entry, looked up, the tested form may be a part): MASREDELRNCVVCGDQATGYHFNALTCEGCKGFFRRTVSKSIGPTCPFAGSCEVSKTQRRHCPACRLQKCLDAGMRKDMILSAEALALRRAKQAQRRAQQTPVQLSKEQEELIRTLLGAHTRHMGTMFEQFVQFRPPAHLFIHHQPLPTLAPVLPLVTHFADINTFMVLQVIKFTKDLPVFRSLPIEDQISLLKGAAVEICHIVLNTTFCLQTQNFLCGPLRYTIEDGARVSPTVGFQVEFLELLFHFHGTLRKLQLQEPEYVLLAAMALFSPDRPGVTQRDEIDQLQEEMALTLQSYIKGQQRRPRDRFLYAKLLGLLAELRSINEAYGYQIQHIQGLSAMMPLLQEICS
Sequence of Paired box protein Pax-6 (Homo sapiens) (P26367 whole entry, looked up): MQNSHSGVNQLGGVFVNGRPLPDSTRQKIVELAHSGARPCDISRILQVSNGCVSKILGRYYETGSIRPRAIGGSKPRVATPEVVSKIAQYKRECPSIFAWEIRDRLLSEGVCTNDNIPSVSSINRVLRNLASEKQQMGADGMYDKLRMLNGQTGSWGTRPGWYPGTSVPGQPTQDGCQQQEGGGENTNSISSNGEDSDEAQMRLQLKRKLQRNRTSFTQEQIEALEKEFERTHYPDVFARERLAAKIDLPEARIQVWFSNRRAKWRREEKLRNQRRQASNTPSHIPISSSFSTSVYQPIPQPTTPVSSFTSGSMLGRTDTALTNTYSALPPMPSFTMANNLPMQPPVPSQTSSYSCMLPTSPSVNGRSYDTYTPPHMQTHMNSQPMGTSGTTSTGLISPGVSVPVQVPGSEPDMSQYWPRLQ
Sequence of X-box-binding protein 1 (Homo sapiens) (P17861 whole entry, looked up): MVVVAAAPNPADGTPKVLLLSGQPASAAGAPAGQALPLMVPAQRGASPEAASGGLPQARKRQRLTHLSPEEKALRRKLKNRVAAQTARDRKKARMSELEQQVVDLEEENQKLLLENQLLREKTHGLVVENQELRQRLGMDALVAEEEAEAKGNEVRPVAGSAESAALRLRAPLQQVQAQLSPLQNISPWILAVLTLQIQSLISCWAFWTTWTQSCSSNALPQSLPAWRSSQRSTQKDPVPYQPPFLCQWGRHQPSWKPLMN
Sequence of Estrogen receptor (Homo sapiens) (P03372 whole entry, looked up, the tested form may be a part): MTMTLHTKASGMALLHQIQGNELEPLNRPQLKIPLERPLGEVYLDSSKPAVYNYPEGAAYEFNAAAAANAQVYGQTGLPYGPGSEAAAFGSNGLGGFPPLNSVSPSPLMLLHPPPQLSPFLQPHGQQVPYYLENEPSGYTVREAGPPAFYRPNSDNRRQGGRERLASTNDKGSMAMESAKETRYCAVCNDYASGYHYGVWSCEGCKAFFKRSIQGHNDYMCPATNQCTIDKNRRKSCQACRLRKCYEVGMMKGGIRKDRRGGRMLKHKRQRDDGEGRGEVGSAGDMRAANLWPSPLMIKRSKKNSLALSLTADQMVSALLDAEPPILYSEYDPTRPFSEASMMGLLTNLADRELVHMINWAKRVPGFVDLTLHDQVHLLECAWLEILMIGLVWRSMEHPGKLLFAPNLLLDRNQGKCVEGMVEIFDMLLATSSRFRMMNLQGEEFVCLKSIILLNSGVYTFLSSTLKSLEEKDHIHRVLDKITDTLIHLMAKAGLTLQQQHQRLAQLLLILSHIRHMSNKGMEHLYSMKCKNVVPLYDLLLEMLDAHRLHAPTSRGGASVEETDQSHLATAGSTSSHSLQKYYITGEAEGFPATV
Sequence of Signal transducer and activator of transcription 3 (Homo sapiens) (P40763 whole entry, looked up, the tested form may be a part): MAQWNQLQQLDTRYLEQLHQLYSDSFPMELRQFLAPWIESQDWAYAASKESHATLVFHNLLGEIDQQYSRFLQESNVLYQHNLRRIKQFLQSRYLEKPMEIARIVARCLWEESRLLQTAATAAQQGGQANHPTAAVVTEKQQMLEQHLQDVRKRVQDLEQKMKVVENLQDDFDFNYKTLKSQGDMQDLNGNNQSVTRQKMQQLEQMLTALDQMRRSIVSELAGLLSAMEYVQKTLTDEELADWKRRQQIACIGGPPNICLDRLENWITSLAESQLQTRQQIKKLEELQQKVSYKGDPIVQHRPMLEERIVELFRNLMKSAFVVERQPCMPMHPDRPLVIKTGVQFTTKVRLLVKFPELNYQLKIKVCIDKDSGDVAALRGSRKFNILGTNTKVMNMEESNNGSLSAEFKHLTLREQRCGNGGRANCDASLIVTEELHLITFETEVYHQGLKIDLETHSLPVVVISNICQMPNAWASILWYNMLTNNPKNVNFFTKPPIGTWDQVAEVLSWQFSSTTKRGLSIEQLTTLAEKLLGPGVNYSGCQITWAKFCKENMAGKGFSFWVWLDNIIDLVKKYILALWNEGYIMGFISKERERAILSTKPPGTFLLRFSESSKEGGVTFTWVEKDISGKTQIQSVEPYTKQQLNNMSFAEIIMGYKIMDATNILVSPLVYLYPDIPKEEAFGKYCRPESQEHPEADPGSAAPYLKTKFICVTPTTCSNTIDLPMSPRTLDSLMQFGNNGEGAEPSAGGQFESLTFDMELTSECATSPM
Sequence of Transcription factor Sp1 (Homo sapiens) (P08047 whole entry, looked up): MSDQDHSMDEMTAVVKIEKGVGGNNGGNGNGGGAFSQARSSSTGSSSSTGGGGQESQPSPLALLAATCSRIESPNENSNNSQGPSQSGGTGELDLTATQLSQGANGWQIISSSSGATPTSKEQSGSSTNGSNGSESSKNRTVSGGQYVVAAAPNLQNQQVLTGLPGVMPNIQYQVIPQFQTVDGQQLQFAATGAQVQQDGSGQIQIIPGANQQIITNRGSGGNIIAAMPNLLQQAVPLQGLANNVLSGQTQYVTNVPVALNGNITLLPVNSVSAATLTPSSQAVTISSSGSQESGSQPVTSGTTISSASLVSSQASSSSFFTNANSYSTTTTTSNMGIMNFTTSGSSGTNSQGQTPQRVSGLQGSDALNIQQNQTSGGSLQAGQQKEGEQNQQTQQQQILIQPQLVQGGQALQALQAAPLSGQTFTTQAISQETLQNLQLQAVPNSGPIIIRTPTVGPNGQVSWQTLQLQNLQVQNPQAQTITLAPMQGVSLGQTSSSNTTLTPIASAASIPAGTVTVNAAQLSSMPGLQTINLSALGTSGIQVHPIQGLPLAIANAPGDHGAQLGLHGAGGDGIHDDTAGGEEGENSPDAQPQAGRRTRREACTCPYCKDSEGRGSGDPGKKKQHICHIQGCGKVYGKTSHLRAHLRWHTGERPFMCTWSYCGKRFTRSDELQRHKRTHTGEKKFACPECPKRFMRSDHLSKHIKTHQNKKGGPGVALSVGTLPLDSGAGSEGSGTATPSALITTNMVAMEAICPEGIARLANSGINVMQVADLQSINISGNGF
Sequence of Androgen receptor (Homo sapiens) (P10275 whole entry, looked up, the tested form may be a part): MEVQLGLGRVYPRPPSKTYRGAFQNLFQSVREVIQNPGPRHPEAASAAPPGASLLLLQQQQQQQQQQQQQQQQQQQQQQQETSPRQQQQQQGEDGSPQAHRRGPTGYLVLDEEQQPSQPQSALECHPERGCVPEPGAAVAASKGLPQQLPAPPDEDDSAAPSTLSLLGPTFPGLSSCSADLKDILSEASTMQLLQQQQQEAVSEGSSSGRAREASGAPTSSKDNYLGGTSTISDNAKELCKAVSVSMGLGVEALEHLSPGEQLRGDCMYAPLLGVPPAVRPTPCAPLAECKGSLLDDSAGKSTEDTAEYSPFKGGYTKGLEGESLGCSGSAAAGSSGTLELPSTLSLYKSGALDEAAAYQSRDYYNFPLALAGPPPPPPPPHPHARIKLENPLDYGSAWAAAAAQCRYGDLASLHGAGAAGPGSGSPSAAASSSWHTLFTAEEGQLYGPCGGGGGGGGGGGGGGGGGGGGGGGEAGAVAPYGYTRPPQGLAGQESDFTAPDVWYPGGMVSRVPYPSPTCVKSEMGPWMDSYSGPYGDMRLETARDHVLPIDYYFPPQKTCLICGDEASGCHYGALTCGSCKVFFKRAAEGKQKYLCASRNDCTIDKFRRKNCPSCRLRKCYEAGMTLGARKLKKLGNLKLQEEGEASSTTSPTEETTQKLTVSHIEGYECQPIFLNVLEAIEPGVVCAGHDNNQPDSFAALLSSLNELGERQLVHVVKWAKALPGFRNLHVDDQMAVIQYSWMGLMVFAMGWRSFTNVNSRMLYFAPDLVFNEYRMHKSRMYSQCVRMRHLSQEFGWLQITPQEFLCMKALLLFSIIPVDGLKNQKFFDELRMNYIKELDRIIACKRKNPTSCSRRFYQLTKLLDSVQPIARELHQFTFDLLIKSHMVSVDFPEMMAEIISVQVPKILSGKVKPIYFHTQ

CCOC(=O)C(C)OC(=O)c1cc(Oc2ccc(C(F)(F)F)cc2Cl)ccc1[N+](=O)[O-] (stereo not drawn)
AC50 [1]: 19.1 µM (active) | outcome [2]: inactive | AC50 [3]: 7.84 µM (active) | AC50 [4]: 11.7 µM (active) | AC50 [5]: 50 µM (active) | outcome [6]: inactive | outcome [7]: inactive | AC50 [8]: 19.3 µM (active) | outcome [9]: inactive | outcome [10]: inactive | outcome [11]: inactive | outcome [12]: inactive | outcome [13]: inactive | outcome [14]: inactive | AC50 [15]: 50 µM (active) | outcome [16]: inactive

Cn1c(-c2ccccc2)cc(-c2ccccc2)[n+]1C
outcome [1]: inactive | outcome [2]: inactive | outcome [3]: inactive | outcome [5]: inactive | outcome [6]: inactive | outcome [7]: inactive | outcome [8]: inactive | outcome [9]: inactive | outcome [10]: inactive | outcome [11]: inactive | outcome [12]: inactive | outcome [13]: inactive | outcome [17]: inactive | outcome [15]: inactive | outcome [18]: inactive | outcome [16]: inactive | outcome [19]: inactive

CCNC(=O)NC(=O)C(C#N)=NOC
outcome [1]: inactive | outcome [2]: inactive | outcome [3]: inactive | outcome [4]: inactive | outcome [5]: inactive | outcome [6]: inactive | outcome [7]: inactive | outcome [8]: inactive | outcome [9]: inactive | outcome [10]: inactive | outcome [11]: inactive | outcome [12]: inactive | outcome [13]: inactive | outcome [17]: inactive | outcome [14]: inactive | outcome [15]: inactive | outcome [18]: inactive | outcome [16]: inactive | outcome [19]: inactive

COc1ccc(-c2ccccc2)cc1NNC(=O)OC(C)C
AC50 [1]: 15.9 µM (active) | outcome [2]: inactive | AC50 [3]: 3.69 µM (active) | outcome [5]: inactive | outcome [6]: inactive | outcome [7]: inactive | AC50 [8]: 15.2 µM (active) | outcome [9]: inactive | outcome [10]: inactive | outcome [11]: inactive | outcome [12]: inactive | outcome [13]: inactive | AC50 [17]: 7.63 µM (active) | outcome [15]: inactive | AC50 [16]: 50 µM (active) | outcome [20]: inactive

COC(=O)c1c(C(F)F)nc(C(F)(F)F)c(C2=NCCS2)c1CC(C)C
AC50 [1]: 0.876 µM (active) | outcome [2]: inactive | AC50 [3]: 0.123 µM (active) | AC50 [4]: 50 µM (active) | AC50 [5]: 26.8 µM (active) | outcome [6]: inactive | outcome [7]: inactive | outcome [8]: inactive | outcome [9]: inactive | outcome [10]: inactive | outcome [11]: inactive | outcome [12]: inactive | outcome [13]: inactive | AC50 [17]: 0.879 µM (active) | outcome [14]: inactive | AC50 [15]: 19.6 µM (active) | outcome [18]: inactive | outcome [16]: inactive | outcome [19]: inactive

CCN(CC)c1nc(C)cc(OP(=S)(OC)OC)n1
outcome [1]: inactive | outcome [2]: inactive | AC50 [3]: 3.38 µM (active) | AC50 [4]: 34.1 µM (active) | AC50 [5]: 20 µM (active) | outcome [6]: inactive | outcome [7]: inactive | outcome [8]: inactive | outcome [9]: inactive | outcome [10]: inactive | outcome [11]: inactive | outcome [12]: inactive | outcome [13]: inactive | AC50 [17]: 25.4 µM (active) | outcome [14]: inactive | AC50 [15]: 15.5 µM (active) | AC50 [16]: 50 µM (active) | outcome [19]: inactive

Nc1cnn(-c2ccccc2)c(=O)c1Cl
outcome [1]: inactive | outcome [2]: inactive | AC50 [3]: 81.5 µM (active) | outcome [4]: inactive | outcome [5]: inactive | outcome [6]: inactive | outcome [7]: inactive | outcome [8]: inactive | outcome [9]: inactive | outcome [10]: inactive | outcome [11]: inactive | outcome [12]: inactive | outcome [13]: inactive | outcome [17]: inactive | outcome [14]: inactive | outcome [15]: inactive | outcome [16]: inactive | outcome [19]: inactive
